High-throughput results (PubChem)
M1 antag: antagonists of human M1 muscarinic receptor | inhibition, % at 3 µM | P11229 | CHO-K1 hM1, Fluo-8 calcium fluorescence, ACh EC80 antagonist | AID 588852 | 360,000 tested, 1.3% active;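 active means percent inhibition above its own plate's cutoff, namely the mean of that plate's compound wells plus 3 SD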;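 further: peak over basal fluorescence ratio during 140 s after agonist addition; 0% = ACh EC80 plus DMSO and 100% = DMSO alone without agonist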
Target sequence (P11229 whole entry, looked up): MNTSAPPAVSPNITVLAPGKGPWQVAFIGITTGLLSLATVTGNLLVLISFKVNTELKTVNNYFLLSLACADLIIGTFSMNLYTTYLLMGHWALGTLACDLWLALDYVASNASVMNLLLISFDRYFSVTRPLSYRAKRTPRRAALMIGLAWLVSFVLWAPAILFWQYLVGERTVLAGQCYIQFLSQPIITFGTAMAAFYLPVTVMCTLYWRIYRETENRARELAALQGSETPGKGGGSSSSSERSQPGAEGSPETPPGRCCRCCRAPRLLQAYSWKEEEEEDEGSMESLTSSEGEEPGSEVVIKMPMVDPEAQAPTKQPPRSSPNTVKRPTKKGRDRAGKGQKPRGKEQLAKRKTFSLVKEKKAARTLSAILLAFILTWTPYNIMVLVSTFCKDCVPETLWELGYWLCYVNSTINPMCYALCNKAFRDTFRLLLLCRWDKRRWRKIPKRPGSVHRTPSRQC
M1 ag: agonists of human M1 muscarinic receptor; P11229; CHO-K1 hM1, Fluo-8 calcium fluorescence, agonist mode; 0% DMSO, 100% acetylcholine EC100; activation, % at 3 µM; 360,000 tested, 0.33% active;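 active means activation above the run's mean compound activation plus 3 SD, cut at about 16% in these data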;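 further: peak over basal fluorescence ratio within a 140 s kinetic read after compound addition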
M1 ag parental: counter-screen for M1 agonists: effect in parental CHO-K1 cells; Fluo-8 calcium fluorescence; scaled to maximal ATP response, vehicle zero; activation, % at 3 µM; 360,000 tested, 0.48% active; AID 602248; in the data active means activation above about 15%;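 further: untransfected CHO-K1 host cells lacking M1 receptor as counterscreen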
M1 PAM: potentiates human M1 receptor response to acetylcholine; AID 588819; P11229; activation, % at 3 µM; CHO-K1 hM1, Fluo-8 calcium fluorescence, ACh EC20; 0% = ACh EC20, 100% = maximal ACh; 360,000 tested, 0.088% active; in the data active means activation above about 19%, passing the limit was not always enough
CHO-K1 Ca antag: nonselective inhibitor or artifact in parental CHO-K1 cells | ATP-induced calcium, Fluo-8 fluorescence | inhibition, % at 3 µM | 360,000 tested, 0.6% active;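 active means inhibition above a per-plate cutoff, the plate's mean sample inhibition plus 3 SD, cut at about 24% in these data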;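 further: 0% = DMSO plus EC80 ATP and 100% = DMSO alone without ATP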
M1 PAM parental: counter-screen for M1 PAMs: effect in parental CHO-K1 cells. ATP EC20, Fluo-8 calcium fluorescence; 0% at ATP EC20, 100% at ATP max. activation, % at 3 µM. 360,000 tested, 0.02% active. AID 602247;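 active means activation above the run cutoff, the mean activation of all test compounds plus 3 SD, cut at about 40% in these data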;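 further: peak over basal fluorescence ratio in a 140 s read after ATP addition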
An asterisk follows results filed as active; . = no result given. Most compounds without a hit are left out; they make up all but 2.3% or so of the library.

SMILES	M1 antag	M1 ag	M1 ag parental	M1 PAM	CHO-K1 Ca antag	M1 PAM parental
O=C(Nc1cccc(C(=O)N2CCCc3ccccc32)c1)c1ccccc1	-11	-4	2	4	-2	16
c1nc(NCCN2CCOCC2)c2c3c(sc2n1)CCCCC3	3	-3	0	-1	5	-4
CC1(C)Cc2cccc(OCC(=O)Nc3ccccc3N3CCOCC3)c2O1	30*	-3	0	-13	7	3
CCOC(=O)c1ccc(N=C2SC(C(=O)NCCc3ccccc3)CC(=O)N2C)cc1 (stereo unspecified)	8	-5	1	-1	-9	-12
CCCOc1ccc(-c2c(C(=O)N/N=C/c3ccc(C)cc3)nnn2-c2nonc2N)cc1	-14	-3	1	8	-3	12
Nc1c(Cl)ncnc1N/N=C/c1cccc(O)c1	-7	-5	0	3	-5	14
Cc1ccc(OC(C)C(=O)Nc2ccc(S(=O)(=O)Nc3nccs3)cc2)cc1 (stereo unspecified)	-11	9	3	11	-4	9
c1ccc2c(c1)OCC(CNc1ncnc3sccc13)O2 (stereo unspecified)	22	1	13	-11	31*	3
COc1ccc(C(=O)Nc2ccccc2C(=O)NCc2ccco2)cc1OC	20*	1	4	-12	3	16
O=C1c2ccccc2S(=O)(=O)N1Cc1cccc(S(=O)(=O)N2CCOCC2)c1	5	-2	3	-1	-4	1
Cc1nn(CC(=O)NCc2cccnc2)c(C)c1[N+](=O)[O-]	-12	-2	0	18	11	-17
COc1cc(CN2CCCC(C(=O)c3ccc(C(C)(C)C)cc3)C2)cc(OC)c1O (stereo unspecified)	9	-10	1	-15	-7	-4
CC(C)c1ccc(Nc2nnc(SCC(=O)NCC3CCCO3)s2)cc1 (stereo unspecified)	-4	0	0	-1	-12	10
CN(Cc1ccccc1)C(=O)c1cccc(NC(=O)Cc2ccc(NC(=O)C3CCCN(C(=O)c4ccccc4)C3)cc2)c1 (stereo unspecified)	-12	-4	0	9	-20	31
CCOC(=O)C(C)NC(=O)c1cn(-c2ccc(OC)cc2)c(=O)c2ccccc12 (stereo unspecified)	-24	-4	-1	17	-18	1
CN(Cc1ccccc1)C(=O)c1cccc(NC(=O)Cc2cccc([N+](=O)[O-])c2)c1	33*	-12	9	-26	-10	-5
COc1cccc(CCN2CCC(CNS(=O)(=O)c3cc(-c4cc(C)no4)ccc3OC)CC2)c1	37*	-3	3	-23	-14	-1
Clc1ccc(SCCOCCN2CCCCCC2)cc1	42*	-7	1	-27	4	-2
O=C(c1ccc(NC2=NC3CS(=O)(=O)CC3S2)cc1)N1CCN(c2ccc([N+](=O)[O-])cc2)CC1 (stereo unspecified)	10	-2	0	-2	-8	-2
CCn1c(CCn2ccnc2C)n[nH]c1=S	30	28*	1	-16	-18	6
CCCCCCCCCCOC(=O)Cn1c(COc2ccccc2C)[n+](C)c2ccccc21	86*	-10	0	-30	-1	4
Cc1ccccc1NC(=O)NC(C)(C)CC(C)(C)C	-9	-1	19*	2	-12	13
CCOC(=O)C1(CCOc2ccccc2)CCN(Cc2ccc(C(=O)OC)cc2)CC1	42*	-4	2	-23	1	-3
CCOc1ccccc1OCCCC(=O)N1CCN(S(=O)(=O)c2ccc(Cl)cc2)CC1	9	-5	3	16	-16	5
CCNc1nc2c(c(=O)n(C)c(=O)n2C)n1Cc1ccc(Cl)cc1	29*	2	5	-13	13	-5
SMILES	M1 antag	M1 ag	M1 ag parental	M1 PAM	CHO-K1 Ca antag	M1 PAM parental
O=C(NCC(=O)N1CCN(c2ccccc2)CC1)c1ccc(Cl)cc1	69*	-2	0	3	1	-8
CCOc1ccc(NC(=O)CSc2nnc(Cn3cnc4ccccc43)n2C)cc1	-26	-3	0	5	3	4
O=C(Cc1ccccc1)NC1CCN(C(=O)NCc2ccccc2)CC1	-3	-3	1	0	-13	22
Cc1c(Br)c([N+](=O)[O-])nn1CC(=O)N1CCc2ccccc2C1	7	-9	0	-2	10	5
Cc1cccc(CSCCNC(=O)c2ccc(N(C)S(=O)(=O)c3ccccc3)cc2)c1	4	-1	5	-5	4	19
Cc1cc(C)cc(NC(=O)c2nnn(Cc3cc(C)ccc3C)c2N)c1	6	26*	3	-3	21	-14
N#CCC(=O)N1CCN(C(c2ccccc2)c2ccccc2)CC1	3	-9	0	-4	-10	2
O=C(c1cc(-c2ccco2)on1)N1CCc2ccccc2C1	-22	3	0	28*	-45	17
O=C(CSc1cn(Cc2cccc(F)c2)c2ccccc12)NCc1ccc(F)cc1	31*	-5	4	-13	5	6
CCC(=O)N1CCc2cc(S(=O)(=O)NCCC(=O)N3CCN(c4cccc(C)c4)C(C)C3)ccc21 (stereo unspecified)	23	1	16*	-16	20	-7
Cn1cc(CN2CCN(c3ccccc3)CC2)c2ccccc21	31*	-8	4	-18	2	13
FC(F)(F)Sc1ccc(NC(=S)NCc2ccccc2)cc1	40*	3	11	-19	31*	-19
COc1ccc(C(C)(NC(C)=O)c2nc(-c3cc(F)cc(F)c3)cs2)cc1 (stereo unspecified)	-4	-3	1	2	-11	13
COc1ccc(NC(=O)c2cc(C3CCCCN3C(=O)OCCF)on2)c(C)c1 (stereo unspecified)	-11	-4	0	4	4	2
COCCCNC(=O)N1c2ccccc2Sc2ccccc21	-21	-7	1	19	-6	15
CC(C)OC(=O)c1c2c(n3ccccc13)C(=O)c1ccccc1C2=O	20	12	18*	-3	4	14
COc1cccc(CCNC(=O)C2CCCN(c3ncnc4c3nc3n4CCCCC3)C2)c1OC (stereo unspecified)	1	-5	0	1	-6	2
CC1(C(=O)Nc2ccc3c(c2)OCO3)CCN1Cc1cccc2c1OCO2 (stereo unspecified)	-8	1	3	-6	-21	58*
Cc1c(CCOC(=O)c2cc([N+](=O)[O-])cc([N+](=O)[O-])c2)sc[n+]1CC(=O)c1ccc(Br)cc1	80*	-10	0	-26	-7	17
COc1ccccc1Cn1c(C)c(C(=O)NCc2cccc(C)c2)sc1=O	1	-8	0	3	22	0
O=C(NCC1CCCO1)C(c1ccc(F)cc1)N(C(=O)Cn1nnc(-c2ccc(F)cc2)n1)c1cccc(O)c1 (stereo unspecified)	36*	0	10	-9	2	3
C=CCOC(=O)C1=C(C)Nc2nc3ccccc3n2C1c1ccncc1 (stereo unspecified)	-1	-4	2	4	-9	20
